# This is a sample that favours compounds with a hit; in the whole collection about 1.6% have one here.
# KCNQ2 pot = potentiators of rat KCNQ2 potassium channel; AID 2239, 2010; B-score at 10 µM; Potassium voltage-gated channel subfamily KQT member 2 (Rattus norvegicus), O88943; CHO-K1 KCNQ2, FluxOR thallium flux fluorescence; stronger effect = higher value; 310,000 compounds, 0.54% hits;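 active = fluorescence ratio B-score at least 3 SD of library B-scores, with initial fluorescence B-score within 3 of them, cut at about 5.3 in these data; same plate scores as AID 2156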;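 note: B-score of peak minus minimum over baseline fluorescence ratio after K+ and Tl+ stimulus; positive B-score means potentiation of KCNQ2 with more thallium influx and brighter signal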
# KCNQ2 inh = rat KCNQ2 potassium channel inhibitors, primary screen, cell-based, CHO-K1, FluxOR thallium flux, B-score. B-score at 10 µM. 20 min; stronger effect = lower value. 310,000 compounds, 1.1% hits. Potassium voltage-gated channel subfamily KQT member 2 (Rattus norvegicus), O88943;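 active = fluorescence ratio B-score at most minus 3 library SDs, with starting brightness B-score within 2 library SDs, cut at about -5.5 in these data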
# * = called active by the depositor; i = inactive; . = no result shown.
SMILES,KCNQ2 pot,KCNQ2 inh
Clc1ccc(-c2nnc(-c3ccc(Br)cc3)c(N3CCSCC3)n2)cc1,-6.99,-6.99*
CCOc1ccc(S(=O)(=O)N2CCCC(C(=O)NCc3ccncc3)C2)cc1 (stereo not given),.,i
Cc1ccc(Sc2c(CO)c(-c3ccccc3)nn2C)cc1,.,i
CN1CCC(OC(=O)c2ccccc2)CC1,0.61,i
C=CCn1c(SCC(C)=O)nc2scc(-c3ccco3)c2c1=O,.,i
O=C(NC(=S)Nc1cccnc1)c1cc2ccccc2o1,8.09*,i
CC1(C)Cc2ccccc2-c2nc(-c3ccccc3)oc(=O)c21,-7.87,-7.87*
CCc1nc2ccccc2n1CCc1ccccc1,.,i
Cc1c(C(=O)NCc2ccccc2)c(-c2ccccc2)nn1-c1ccccc1,-5.6,-5.6*
C=CCn1cnc2c(c1=O)c1nc3ccccc3nc1n2/N=C/c1cc(OC)c(OC)c(OC)c1,-7.86,-7.86*
CCN(CC)c1nc(C)c2c(c1C#N)CC(C)(C)OC2,-6.69,-6.69*
O=C(CSc1nc(-c2ccco2)cc(C(F)(F)F)n1)N1CCN(c2ccc(Cl)cc2)CC1,3.02,i
Cc1ccc(C(=O)NNc2ncnc3c2cnn3C)cc1,.,i
COc1ccccc1-n1c(SC)nc2c(sc(=S)n2-c2ccccc2)c1=O,1.02,i
O=C(O)c1cccc(NS(=O)(=O)c2cc(S(=O)(=O)c3ccc(Cl)cc3)ccc2Cl)c1,0.12,i
O=C(NCc1ccco1)c1ccc(C(F)(F)F)cc1,1.02,i
COc1ccc(C)cc1S(=O)(=O)N(CC(=O)Nc1cccc([N+](=O)[O-])c1)c1ccccc1,0.79,i
CCOc1ccc(NC(=O)CSc2nnc(Cc3csc(C)n3)o2)cc1,0.55,i
CCOCCOC(=O)C1=C(C)NC2=C(C(=O)CC(c3cccs3)C2)C1c1ccsc1 (stereo not given),.,i
Fc1ccc(Nc2nc(N3CCOCC3)c3ccccc3n2)cc1,.,i
CC12CC3CC(C)(C1)CC(Nc1nc(N4CCOCC4)nc4ccccc14)(C3)C2,.,i
C=CCn1c(O)c(N=NC(=S)Nc2ccc(OC)cc2)c2ccccc21,3.98,i
C=CCn1c(SCc2ccc3c(c2)OCO3)nc2scc(-c3ccco3)c2c1=O,-6.12,-6.12*
O=C(/C=C/c1cccs1)c1cc(Br)ccc1OC(=O)N1CCOCC1,-6.81,-6.81*
Cc1ccc(C(=O)Nc2cc(Cl)ccc2Oc2ccccc2)cc1[N+](=O)[O-],-6.14,-6.14*
SMILES,KCNQ2 pot,KCNQ2 inh
CCN(CC)CCN1C(=O)/C(=C\c2ccc(Cl)c([N+](=O)[O-])c2)SC1=Nc1ccc(OC)cc1,.,i
COc1cccc(N2CC(C)Cn3c2nc2c3c(=O)[nH]c(=O)n2C)c1 (stereo not given),0.94,i
CC1CCN(C(=S)NC(=O)c2ccccc2)CC1,0.9,i
Cc1oc2c(c1C(=O)Nc1cccc(C(=O)O)c1)CCCC2,5.57*,i
Cc1ccc(NC(=S)/C(=C(\[O-])c2ccc(Cl)s2)[n+]2cccc(CO)c2)cc1C,-7.76,-7.76*
COc1ccc(N=Cc2cccc(C)c2O)cc1Cl,0.04,i
OC(c1cc(-c2ccc(Cl)cc2)nc2ccccc12)C1CCCCN1 (stereo not given),-7.32,-7.32*
CCn1nc(C)c(CNC(=O)c2cc(COc3ccccc3SC)on2)c1C,.,i
COc1ccc(C(=O)N(CCc2ccccc2)Cc2ccccc2)cc1S(=O)(=O)N1CCOCC1,.,i
Cc1c(Cl)ccc2c(C(=O)Nc3cc(C(C)(C)C)on3)cc(-c3ccccn3)nc12,-5.93,-5.93*
N#CC1(NC(=O)COc2ccc(S(=O)(=O)N3CCCC3)cc2[N+](=O)[O-])CCCCC1,1.32,i
Cc1cc(C)n(-c2nc3ccccc3nc2NCCc2ccccc2)n1,-7.46,-7.46*
CC1CCCN(CCOCCOc2ccc(Br)cc2Cl)C1 (stereo not given),.,i
COc1cccc(/C=N/n2c(-c3n[nH]c4c3CCC4)n[nH]c2=S)c1OC,0.17,i
CC1CCN(C(=O)c2ccccc2NS(=O)(=O)c2ccccc2)CC1,.,i
Cc1[nH]c(C)c(S(=O)(=O)Nc2cccc(Cl)c2C)c1C(=O)N1CCCCC1,.,i
CCN1CCN(CCNC(=O)c2ccc(CS(=O)c3ccc(Br)cc3)o2)CC1 (stereo not given),5.61*,i
Cc1ccc(OCc2nnc(SCC(=O)C(C)(C)C)n2Cc2ccco2)cc1,-7.01,-7.01*
CCCc1cnc(N2CCN(C(=O)c3ccc(OC)cc3)CC2)nc1,0.85,i
Cn1nc(C(F)(F)F)c2cc(NC(=O)OCc3ccc(F)cc3)sc21,4.4,i
CCS(=O)(=O)c1ccc2c(c1)N(S(=O)(=O)c1ccc(Cl)cc1)CC(C(=O)O)O2 (stereo not given),.,i
O=C(CN(C(=O)c1csnn1)c1ccccc1C(F)(F)F)NC1CCCCC1,.,i
COc1ccc(N2CCN(Cc3cc4c(cc3O)CCC4)CC2)cc1,0.46,i
